The sample as a whole holds a higher share of hits than the screen did.
TTR transcr act – TTR transcription activation, primary screen; hit rate 1.3% among 92,000; activation, % at 16.7 µM; AID 1117267; SH-SY5Y TTR promoter Gaussia luciferase, luminescence; 100% = recombinant luciferase protein wells;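 active = activation above the mean of all tested compounds plus 3 SD, cut at about 9.5% in these data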;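 note: cells exposed to compounds for one day before reading; 0% = median of all test compound wells on the plate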
HuH7 TTR inh – counter-screen for TTR activators: TTR transcription inhibitors in HuH7 cells; inhibition, % at 16.7 µM; AID 1117279; hit rate 4% among 1,100; HuH7 TTR promoter-Gaussia luciferase reporter, luminescence; shares compounds with TTR transcr act;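 active = average inhibition above the solvent-only control wells' mean plus 3 SD, cut at about 15% in these data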;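 note: 0% = cells with DMSO only and 100% = cells with inhibitor control FD; inhibitors lower well luminescence so higher value means more inhibition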
TTR act confirm – confirmation of human transthyretin transcription activators. 1,100 tested, under 10 active. shares compounds with TTR transcr act. activation, % at 16.7 µM. SHSY5Y TTR promoter Gaussia luciferase, luminescence; 100% = purified Lucia enzyme wells, no cells;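 active = mean activation above a set limit taken from the earlier primary screen, cut at about 11% in these data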;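 note: 0% = DMSO-treated cells and 100% = recombinant Lucia luciferase without cells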
Starred values were filed as active, the others as inactive.

SMILES | TTR transcr act | others
OCCC#Cc1c(-c2ccsc2)sc2ccccc12 | 10.0* | HuH7 TTR inh=-8;TTR act confirm=-1
O=C(Nc1ccc2c(c1)OCO2)c1cccc(F)c1 | 4
CCOC(=O)c1[nH]c2ccc(OC)cc2c1NC(=O)CCN1CCSCC1 | 6
COc1ccc(-n2nc(C(=O)NCC(=O)N(C)Cc3ccccc3)c3ccccc3c2=O)c(OC)c1 | 2
C/C(=N\O)c1ccn(S(=O)(=O)c2ccc(Cl)cc2)c1 | 26* | HuH7 TTR inh=-23;TTR act confirm=4
COC1CC(=O)C2OC(c3ccccc3)OCC2O1 (configuration not stated) | -1
CN1C(=O)CSc2ccc(NC(=O)NCc3ccc(F)cc3)cc21 | -1
COc1ccccc1-c1nnc(C2CCN(S(=O)(=O)c3ccccc3[N+](=O)[O-])CC2)o1 | -2
COc1ccc(-c2cn(CCO)c(-c3ccc(Cl)nc3)n2)cc1 | -2
CC(=NCCc1ccccc1)C1=C(O)COC1=O | 13* | HuH7 TTR inh=-13;TTR act confirm=0
O=C(O)CSCC(=O)N1CCCCC1 | -1
NC(=O)c1c(N)[nH]c(C(=O)c2ccccc2)c1-c1ccccn1 | 0
CCN(CC)S(=O)(=O)c1ccc(C(=O)Nc2cc(S(=O)(=O)N3CCOCC3)ccc2O)cc1 | 0
CCCCCNC(=O)C(C)Sc1ccc(Cl)cc1 (configuration not stated) | 2
O=c1[nH]c2ccccc2nc1N1CCOCC1 | 0
Cc1noc(C)c1COC(=O)c1cc(=O)[nH]c2ccccc12 | 31* | HuH7 TTR inh=-17;TTR act confirm=0
C[C@H]1[C@H](c2ccccc2)Oc2cccc(NCCc3ccccc3)c2S(=O)(=O)N1Cc1cccc(Cl)c1 | 1
O=S(=O)(Nc1ccccc1)C1CCCCC1 | 0
Cc1ccc(CCNC(=O)CCn2c(=O)c3cccn3c3ccc(F)cc32)cc1 | -2
CC(C)C(=O)Nc1nnc(-c2ccccc2)o1 | -1
CCCCNCc1cc(OC)c(OCC(N)=O)cc1Br | 1
COC(=O)c1cc(C)oc1C | 7
CSc1ccc(-c2cnc(N3CCC(C(N)=O)CC3)s2)cc1 | 0
COC(=O)[C@]12C[C@H](CC(=O)NCc3ccc(OC)c(OC)c3)C(=O)N(Cc3cccc4ccccc34)C1=C[C@H](C1CCCC1)O[C@@H]2C | -3
CCCCCN1C/C=C\C(c2ccc(OC)cc2)N(Cc2ccc(F)cc2)C(=O)C1 (configuration not stated) | 2
SMILES | TTR transcr act | others
CCCCN(C=O)c1c(CC)nc2ccc(C(=O)NCCCN3CCCC3=O)cn12 | 0
COC(C(=O)NC1CC1)c1ccccc1 (configuration not stated) | 2
O=C(CO/N=C/c1c(Cl)cccc1Cl)NNC(=O)c1cccc(Cl)c1 | 2
Cc1ccc(OCc2nnc(-c3ccc(Cl)cc3)o2)cc1 | -2
CCOC(=O)Cn1c(C(F)(F)F)nc2nc(Cl)c(Cl)nc21 | -2
COc1ccc(C(=S)N2CCCC2)cc1Br | 1
CC(C)C[C@H]1CN=C(Nc2ccccc2)N1CC(C)C | -1
COC(=O)CCCC(=O)N1CCC(CCC(=O)NCc2ccc(F)cc2)CC1 | -1
Cc1cccc(C(=O)Nc2nccs2)c1[N+](=O)[O-] | 40* | HuH7 TTR inh=-7;TTR act confirm=0
Cc1csc(NC(=O)c2nc3nccc(C)n3n2)n1 | 11* | HuH7 TTR inh=-8;TTR act confirm=-1
CC(=O)Nc1ccc(C(=O)NCCN2CCOCC2)cc1 | -1
COC(=O)/C=C1/SC(=NC(=O)c2ccc(Cl)cc2)NC1=O | 1
O=C(NC1CCCN(Cc2ccc(Cl)cc2)C1)c1ccccc1-c1ncc[nH]1 (configuration not stated) | 0
COc1ccc(C(=O)N(C)Cc2cnn(Cc3ccccc3)c2)cc1S(=O)(=O)N1CCOCC1 | -2
COc1ccc(N(C(C)C(=O)NN=C2CCCCCCC2)S(C)(=O)=O)cc1 (configuration not stated) | 15* | HuH7 TTR inh=-9;TTR act confirm=-1
Cc1ccc(NS(=O)(=O)c2cc(C(=O)Nc3cccnc3)ccc2C)cc1 | -2
O=C(CN1CCOCC1)Nc1ccc(-c2nc3ccccc3[nH]2)cc1 | 1
